# Data reported in the supplement of paper PMC8728848.
# The sample as a whole holds a higher share of the strongest signals than the screen did.
# Key:
# Test in all cases: glycan array binding signal (z-score within array); higher = stronger binding
# Details in all cases: glycan notation: IUPAC condensed, linker removed
# [1] = target: Fuc(a1-2)Gal
# Summary of the method: (§1)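 Glycan array binding is given as a within-array Z-score, which can be read as non-binding when negative. The arrays, 3228 of them, came from the Consortium for Functional Glycomics database and were retained only where the protein sequence was available. Z-scores were averaged across arrays of the same protein sequence at different concentrations or buffers and across linkers.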
# [2] = target: Fuc(a1-2)Gal(b1-3)GlcNAc(b1-2)Man(a1-3)[Fuc(a1-2)Gal(b1-3)GlcNAc(b1-2)Man(a1-6)]Man(b1-4)GlcNAc(b1-4)GlcNAc
# Summary of the method: as §1
# [3] = target: Fuc(a1-2)Gal(b1-3)GlcNAc(b1-3)[Gal(b1-4)GlcNAc(b1-6)]Gal(b1-4)Glc
# Summary of the method: as §1
# [4] = target: Fuc(a1-2)Gal(b1-3)[Fuc(a1-4)]GlcNAc(b1-3)[Gal(b1-4)GlcNAc(b1-6)]Gal(b1-4)Glc
# Summary of the method: as §1
# [5] = target: Fuc(a1-2)Gal(b1-4)GlcNAc(b1-2)Man(a1-3)[Fuc(a1-2)Gal(b1-4)GlcNAc(b1-2)Man(a1-6)]Man(b1-4)GlcNAc(b1-4)[Fuc(a1-6)]GlcNAc
# Summary of the method: as §1
# [6] = target: Fuc(a1-2)Gal(b1-4)GlcNAc(b1-2)[Fuc(a1-2)Gal(b1-4)GlcNAc(b1-4)]Man(a1-3)[Fuc(a1-2)Gal(b1-4)GlcNAc(b1-2)Man(a1-6)]Man(b1-4)GlcNAc(b1-4)GlcNAc
# Summary of the method: as §1
# [7] = target: Fuc(a1-2)Gal(b1-4)[Fuc(a1-3)]GlcNAc(b1-2)[Fuc(a1-2)Gal(b1-4)[Fuc(a1-3)]GlcNAc(b1-4)]Man(a1-3)[Fuc(a1-2)Gal(b1-4)[Fuc(a1-3)]GlcNAc(b1-2)Man(a1-6)]Man(b1-4)GlcNAc(b1-4)GlcNAc
# Summary of the method: as §1
# [8] = target: Fuc(a1-2)Gal6S(b1-4)Glc
# Summary of the method: as §1
# [9] = target: Fuc(a1-2)Gal6S(b1-4)Glc6S
# Summary of the method: as §1
# [10] = target: Gal(a1-3)Gal(b1-3)[Fuc(a1-4)]GlcNAc(b1-2)Man(a1-3)[Gal(a1-3)Gal(b1-3)[Fuc(a1-4)]GlcNAc(b1-2)Man(a1-6)]Man(b1-4)GlcNAc(b1-4)GlcNAc
# Summary of the method: as §1
# [11] = target: Gal(a1-3)Gal(b1-4)GlcNAc(b1-6)GalNAc
# Summary of the method: as §1
# [12] = target: Gal(a1-4)Gal(b1-4)GlcNAc
# Summary of the method: as §1
# [13] = target: Gal(a1-6)Glc
# Summary of the method: as §1
# [14] = target: Gal(b1-3)GalNAc(b1-3)Gal(a1-4)Gal(b1-4)Glc
# Summary of the method: as §1
# [15] = target: Gal(b1-3)GlcNAc(b1-3)Gal(b1-3)GlcNAc
# Summary of the method: as §1
# [16] = target: Gal(b1-3)GlcNAc(b1-3)Gal(b1-4)[Fuc(a1-3)]GlcNAc
# Summary of the method: as §1
# [17] = target: Gal(b1-3)GlcNAc(b1-3)Gal(b1-4)[Fuc(a1-3)]GlcNAc(b1-6)[Gal(b1-3)GlcNAc(b1-3)]Gal(b1-4)Glc
# Summary of the method: as §1
# [18] = target: Gal(b1-4)Gal
# Summary of the method: as §1
# [19] = target: Gal(b1-4)GlcNAc(b1-2)[Gal(b1-4)GlcNAc(b1-4)]Man(a1-3)[Gal(b1-4)GlcNAc(b1-2)Man(a1-6)]Man(b1-4)GlcNAc(b1-4)GlcNAc
# Summary of the method: as §1
# [20] = target: Gal(b1-4)GlcNAc(b1-3)Gal(b1-3)GlcNAc
# Summary of the method: as §1
# [21] = target: Gal(b1-4)GlcNAc(b1-3)Gal(b1-4)GlcNAc(b1-3)Gal(b1-4)GlcNAc(b1-2)[Gal(b1-4)GlcNAc(b1-3)Gal(b1-4)GlcNAc(b1-3)Gal(b1-4)GlcNAc(b1-6)]Man(a1-6)[Gal(b1-4)GlcNAc(b1-3)Gal(b1-4)GlcNAc(b1-3)Gal(b1-4)GlcNAc(b1-2)Man(a1-3)]Man(b1-4)GlcNAc(b1-4)[Fuc(a1-6)]GlcNAc
# Summary of the method: as §1
# [22] = target: Gal(b1-4)GlcNAc(b1-3)Gal(b1-4)GlcNAc(b1-3)Gal(b1-4)GlcNAc(b1-3)Gal(b1-4)GlcNAc(b1-3)Gal(b1-4)GlcNAc(b1-2)[Gal(b1-4)GlcNAc(b1-3)Gal(b1-4)GlcNAc(b1-3)Gal(b1-4)GlcNAc(b1-3)Gal(b1-4)GlcNAc(b1-3)Gal(b1-4)GlcNAc(b1-6)]Man(a1-6)[Gal(b1-4)GlcNAc(b1-3)Gal(b1-4)GlcNAc(b1-3)Gal(b1-4)GlcNAc(b1-3)Gal(b1-4)GlcNAc(b1-3)Gal(b1-4)GlcNAc(b1-2)Man(a1-3)]Man(b1-4)GlcNAc(b1-4)[Fuc(a1-6)]GlcNAc
# Summary of the method: as §1
# [23] = target: Gal(b1-4)GlcNAc(b1-3)Gal(b1-4)GlcNAc(b1-6)[Gal(b1-3)]GalNAc
# Summary of the method: as §1
# [24] = target: Gal(b1-4)GlcNAc(b1-3)Gal(b1-4)[Fuc(a1-3)]GlcNAc(b1-3)Gal(b1-4)[Fuc(a1-3)]GlcNAc
# Summary of the method: as §1
# [25] = target: Gal3S(b1-4)[Fuc(a1-3)]GlcNAc6S
# Summary of the method: as §1
# [26] = target: Gal3S4S(b1-4)GlcNAc
# Summary of the method: as §1
# [27] = target: Gal4S(b1-4)GlcNAc
# Summary of the method: as §1
# [28] = target: GalNAc(b1-3)Gal(a1-4)Gal(b1-4)GlcNAc
# Summary of the method: as §1
# [29] = target: GalNAc3S(b1-4)[Fuc(a1-3)]GlcNAc
# Summary of the method: as §1
# [30] = target: GalNAc4S6S(b1-4)GlcNAc
# Summary of the method: as §1
binder,measurement,setting,value
GS7807E-bfa-538-23-538 (Bacteroides fragilis) (protein) TDSFESFNTNEAGFDNDSKKQDFNYYGIPLGIIQQGIYFNYDWGSGKNWPFQTMQNLGADLFSGYVHDFNPFNEGKNNSTYYMMDGWNGSTWDNTYGYIMPEVQKSETINEKDNIGFFGITKILKVELMHRLSDLYGPIVYTQFGSKTGSTPDTQQEAYKAFFNDLDTGIAKIREYQKANPDIESFAKFDILMPQGKRTFSEWIRFANSLRLRLAVRIAMADSKLAVAEAQKALTDEEGLLEGNDEVVAVSTSSGYTNPFGEINKAWGEVFMNANMESLLVGYEDPRMEKYFDKATGSDATSLIDYKGTYKGIRQGTGFSHKNYNGHSKSTITQQTDAVLMTPAEVWFLRAEAALRGWSSESVKDCYEKGVKASFAQWGAAGAEAYLESDRKPSDYVDAFKAANNVKAVNTLTPKWDDAAGNEDKLGRIITQKWLAMFPEGGEAWAEQRRTGYPRLFPVLVNQSEGTVDTNLGPRRLNFFVGIKTTNPEQYTQLVNALGGIDNCGTRLWWDTGRNF,glycan array binding signal (z-score),[1],-0.69
same,glycan array binding signal (z-score),[2],3.42
same,glycan array binding signal (z-score),[3],1.03
same,glycan array binding signal (z-score),[4],-0.553
same,glycan array binding signal (z-score),[5],-0.382
same,glycan array binding signal (z-score),[6],0.002
same,glycan array binding signal (z-score),[7],0.988
same,glycan array binding signal (z-score),[8],-0.644
same,glycan array binding signal (z-score),[9],-0.639
same,glycan array binding signal (z-score),[10],10.5
same,glycan array binding signal (z-score),[11],0.296
same,glycan array binding signal (z-score),[12],0.333
same,glycan array binding signal (z-score),[13],-0.29
same,glycan array binding signal (z-score),[14],0.143
same,glycan array binding signal (z-score),[15],0.812
same,glycan array binding signal (z-score),[16],-0.465
same,glycan array binding signal (z-score),[17],-0.627
same,glycan array binding signal (z-score),[18],-0.624
same,glycan array binding signal (z-score),[19],3.32
same,glycan array binding signal (z-score),[20],-0.306
same,glycan array binding signal (z-score),[21],4.56
same,glycan array binding signal (z-score),[22],0.867
same,glycan array binding signal (z-score),[23],4.07
same,glycan array binding signal (z-score),[24],0.531
same,glycan array binding signal (z-score),[25],-0.155
same,glycan array binding signal (z-score),[26],-0.693
same,glycan array binding signal (z-score),[27],-0.708
same,glycan array binding signal (z-score),[28],-0.246
same,glycan array binding signal (z-score),[29],3.75
same,glycan array binding signal (z-score),[30],-0.65
